Only some compounds are listed: those with a hit (about 1.3% of all), similar ones and a draw of the others.
CCHF vOTU inh-1 – blocks the CCHF virus ovarian tumor domain protease | inhibition, % at 11.5 µM | CCHFV vOTU protease, Pep-AMC fluorescence | 370,000 tested, 0.55% active; note: 0% = vehicle wells with enzyme and 100% = no enzyme wells
SARS 3CLpro inh – SARS-CoV 3CLpro protease inhibition; inhibition, % at 6 µM; AID 1706; P0C6X7; recombinant SARS-CoV 3CLpro, quenched FRET peptide cleavage; 290,000 tested, 0.14% active; in the data active = inhibition above about 12%
Mtb betalactam – beta-lactam sensitization of Mtb H37Rv; M. tuberculosis H37Rv growth with meropenem, percent inhibition; inhibition, % at 25 µM; 330,000 tested, 0.27% active; call rule not given here;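 note: growth measured after seven days incubation then overnight dye step; 0% = bacteria only wells and 100% = bacteria with antibiotic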
RN4220 kill – S. aureus RN4220 growth inhibition. OD600, 16 h. inhibition, % (concentration not given with the values). 330,000 tested, 0.33% active; in the data active = inhibition above about 85%;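 note: plate controls were untreated cells for no effect and reference antibiotic for full effect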
Sa ugtP lethal – growth inhibition of S. aureus ugtP deletion strain; S. aureus RN4220 ugtP deletion, OD600 growth, 16 h; growth inhibition, % (concentration not given with the values); 330,000 tested, 0.54% active; AID 1259309; in the data active = growth inhibition above about 68%;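 note: plate controls were untreated wells for no effect and antibiotic for full effect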
MazF activator – activators of E. coli MazEF toxin-antitoxin RNase; AID 504720; activation, % at 20 µM; P0AE70; 350,000 tested, 0.32% active; FAM/BHQ RNA-DNA oligo cleavage fluorescence, 5 h; in the data active = activation above about 50%
Target sequence (P0AE70 whole entry, looked up): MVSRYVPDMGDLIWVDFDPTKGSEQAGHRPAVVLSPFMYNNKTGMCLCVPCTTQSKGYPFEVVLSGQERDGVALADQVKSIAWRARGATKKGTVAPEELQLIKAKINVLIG
CCHF vOTU inh-2 – confirmation of CCHF virus vOTU protease inhibitors | 1,900 tested, 17% active | shares compounds with CCHF vOTU inh-1 | inhibition, % at 11.5 µM | AID 686976 | Recombinant CCHFV vOTU, Pep-AMC fluorescence
An asterisk follows results filed as active; x = not tested or not shown. Cut-off read from the data, not from the text of the source, unless noted: active = inhibition above about 30%; inactive = the rest.

SMILES	CCHF vOTU inh-1	SARS 3CLpro inh	Mtb betalactam	RN4220 kill	Sa ugtP lethal	MazF activator	CCHF vOTU inh-2
CC(OC(=O)c1cccc(-n2cnnn2)c1)C(=O)Nc1ccc(F)cc1Cl (configuration not stated)	33.0*	x	-3.0	-3.9	-4.2	-1.2	-11.6
O=C(COc1ccc2c3c(c(=O)oc2c1)CCCC3)NCc1ccncc1	6.7	0.5	6.4	-0.1	5.5	3.0	x
OCCC1CC(O)C(O)[C@@]2(CCCO2)O1 (some centres not stated)	x	x	x	2.5	9.8	x	x
C#CCNC(=O)C[C@H]1C[C@@]2(C(=O)OC)C(=C[C@H](C3CCCC3)O[C@@H]2C)N(CCCCCCCC)C1=O	39.1*	x	x	x	x	x	23.5
CC1=C(C(=O)N(C(C)C)C(C)C)CC(CC(=O)NCCCCc2ccccc2)C(=O)N1Cc1ccc(C(C)(C)C)cc1 (configuration not stated)	34.8*	x	x	x	x	x	15.5
O=[N+]([O-])c1cc(Br)c2c(c1)CCN2	30.4*	x	x	x	x	1.6	0.7
O=C1NC(Cc2ccc(O)cc2)c2nc3cc(F)c(F)cc3c(=O)n2-c2cc3ccccc3cc21 (configuration not stated)	29.9*	x	x	x	x	-23.1	-17.3
CCCCNC(=O)c1c(O)c2cccc3c2n(c1=O)CCC3	0.9	-0.7	16.8	-10.7	-1.4	-7.3	x
CC1CCc2sc(C(=O)N(C)CC(=O)Nc3cccc(F)c3)cc2C1 (configuration not stated)	29.8*	-1.8	-8.6	-2.8	2.8	-8.2	-5.3
O=C(CN1C(=O)/C(=C/c2ccco2)SC1=S)Nc1ccc(C(=O)O)c(O)c1	36.1*	1.2	6.7	4.3	-0.6	7.5	22.1
COC(=O)c1ccc(CON=Cc2ccccc2OC)cc1	x	x	x	4.2	36.6	x	x
O=C(O)CN1C(=O)/C(=C\c2cc(Br)ccc2OCc2ccc([N+](=O)[O-])cc2)SC1=S	32.3*	3.9	-1.9	-4.4	-12.6	-18.7	19.4
CON=CCC(=O)Nc1ccc(Cl)c(Cl)c1	x	x	x	-0.5	-14.7	x	x
COc1ccc(CC(=O)NN=Cc2cc(Br)cs2)cc1OC	x	x	x	5.1	4.8	x	x
CCn1cc(C(=O)NCc2ccco2)c(=O)c2cc(F)c(N3CCN(C(=O)c4ccco4)CC3)cc21	-2.5	-3.0	99.6	22.0	28.5	5.3	x
CC1=NN(c2ccc(C)cc2C)C(=O)C1C(c1ccccc1O)C1C(=O)N(c2ccc(C)cc2C)N=C1C (configuration not stated)	43.7*	-1.4	-1.3	8.8	7.9	-4.6	-23.9
CCCOc1ccc(CSc2n[nH]c(C)n2)cc1	-11.8	-2.6	4.9	x	x	1.8	x
Cc1cc(C=C2C(=O)c3ccccc3C2=O)c(C)n1C	-11.1	-6.1	-1.5	7.4	5.4	8.7	x
Cc1ccc2nsnc2c1NC(=S)NC(=O)c1ccco1	58.5*	-4.8	5.2	-5.5	-9.9	3.4	-9.6
CC(=O)ON=C(N)c1cnn2c(C(F)(F)F)cc(C(F)(F)F)nc12	x	x	x	0.3	1.4	x	x
COC(=O)[C@@]12CCCCN1C(c1ccc(-c3cc(C(C)=O)cs3)c(OC)c1)C1C(=O)N(C)C(=O)C12 (some centres not stated)	x	x	x	4.3	5.4	x	x
CCOc1ccc(N=Cc2ccc([N+](=O)[O-])cc2)c(O)c1	35.2*	x	x	x	x	3.3	-2.7
C[C@H]1CNCCN1c1ccc(N2CC[C@@H](O)C2)c(C#N)c1	34.3*	x	x	x	x	x	-19.8
N#CCCN1CCN(CCC#N)CC1	-7.2	1.8	2.6	3.1	1.2	3.4	x
C=CCN=C1NC(c2cccc(Cl)c2)C(C(=O)OC)=C(C)N1Cc1cccc(C(F)(F)F)c1 (configuration not stated)	30.2*	x	x	x	x	x	-5.1
SMILES	CCHF vOTU inh-1	SARS 3CLpro inh	Mtb betalactam	RN4220 kill	Sa ugtP lethal	MazF activator	CCHF vOTU inh-2
O=C(N=C1SC2CS(=O)(=O)CC2N1c1ccc(Br)cc1Cl)C1CC1 (configuration not stated)	33.8*	-4.2	2.3	1.8	3.7	-0.6	-4.2
CCc1nnc(NN=Cc2ccccc2F)n1N	x	x	x	13.4	2.6	x	x
O=C1C[C@@H](O)[C@H](O)c2cccc(O)c21	45.4*	x	x	x	x	x	-1.9
Clc1cccc(C=NNc2nccs2)c1	x	x	x	2.7	-11.3	x	x
O=c1oc2ccccc2c(Nc2cc3ccccc3cc2O)c1[N+](=O)[O-]	30.0*	4.1	0.2	-4.9	2.6	-2.8	-9.6
CCOC(=O)CSc1nc(-c2ccc(OC)cc2)ns1	33.3*	3.3	99.3	13.7	12.4	-18.2	0.0
CC(=NNC(=O)CNC(=O)c1cccnc1)c1ccc(Cl)cc1	x	x	x	1.5	-1.8	x	x
O=C(CN1c2ccccc2Sc2ccccc21)NN=Cc1ccc([N+](=O)[O-])cc1	x	x	x	-6.7	-1.9	x	x
C=CCn1c(SCC(C)=O)nc2scc(-c3ccco3)c2c1=O	4.2	8.0	-2.1	3.5	8.3	14.3	x
CCCC(=Nc1ccc(N)cc1)C1=C(O)C(C(=O)OC)C(C)(C)CC1=O (configuration not stated)	102.7*	1.9	69.5	3.4	-1.0	-9.2	3.2
O=C(CCC(=O)Nc1ccc(Cl)cc1Cl)N/N=C/c1ccc([N+](=O)[O-])o1	38.7*	2.9	100.0	x	x	-10.9	-4.7
O=C(NC1=C(Nc2ccc(F)cc2)C(=O)c2ccccc2C1=O)c1ccc(Cl)cc1	35.0*	7.0	9.7	77.2	74.3	1.5	58.1*
O=C(Cc1ccc2c(c1)OCO2)NN=Cc1ccc([N+](=O)[O-])o1	32.2*	x	100.0	49.0	82.0	2.6	-0.3
CC(=O)C1=C(C)OC2(O)c3ccccc3C(=O)C12O (configuration not stated)	71.1*	-2.5	2.4	1.9	13.3	5.4	-8.3
CC(C)(C)c1ccc(C(=O)N2CCOC23CCCCC3)cc1	33.6*	x	x	x	x	x	-15.0
CC(=O)n1cc(C2C=C(C(=O)O)OC(OCCCCO)C2)c2ccccc21 (configuration not stated)	x	x	x	2.8	-1.3	x	x
O=C(NN=Cc1ccncc1)c1cnccn1	x	x	x	2.0	3.6	x	x
Cc1cccc(OCC(=O)Nc2ccc(CN3CCOCC3)cc2)c1C	34.6*	-2.5	-11.5	-0.5	-2.1	3.9	-7.8
O=C1CCN(CCc2ccccc2)CCN1C(CO)c1ccccc1 (configuration not stated)	x	x	x	7.6	0.1	x	x
CCOC(=O)c1sc(N2C(=O)C(O)=C(C(=O)c3ccco3)C2c2cccc(Cl)c2)nc1C (configuration not stated)	41.7*	4.5	4.3	x	x	x	0.8
CCOc1cc(Br)cc(C(c2c(C(=O)O)[nH]c3ccccc23)c2c(C(=O)O)[nH]c3ccccc23)c1O	43.2*	7.5	2.2	33.9	-1.1	-14.7	21.6
O=C1NCCCC1C(=O)N/N=C/c1cc([N+](=O)[O-])ccc1O (configuration not stated)	0.9	0.7	2.5	x	x	1.3	x

Screening data: PubChem, several laboratories
